Assay outcomes as filed in PubChem.
MEKK3 PB1 HTS – raises or lowers MEK5 binding to the human MEKK3 PB1 domain; Q99759; bead-based flow cytometry, Alexa488-MEK5 binding to MEKK3; actives lie on both sides; 0 = blocked by unlabeled MEK5, 100 = vehicle; binding response (% of control), % at 10 µM; 290,000 tested, 1.4% active; AID 1529;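 active means binding response more than 3 SD above or below the average of its plate-row segment, actives on both sides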;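 further: Alexa488 bead fluorescence after subtracting the streptavidin-only scavenger bead signal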
Target sequence (Q99759 whole entry, looked up, the tested form may be a part): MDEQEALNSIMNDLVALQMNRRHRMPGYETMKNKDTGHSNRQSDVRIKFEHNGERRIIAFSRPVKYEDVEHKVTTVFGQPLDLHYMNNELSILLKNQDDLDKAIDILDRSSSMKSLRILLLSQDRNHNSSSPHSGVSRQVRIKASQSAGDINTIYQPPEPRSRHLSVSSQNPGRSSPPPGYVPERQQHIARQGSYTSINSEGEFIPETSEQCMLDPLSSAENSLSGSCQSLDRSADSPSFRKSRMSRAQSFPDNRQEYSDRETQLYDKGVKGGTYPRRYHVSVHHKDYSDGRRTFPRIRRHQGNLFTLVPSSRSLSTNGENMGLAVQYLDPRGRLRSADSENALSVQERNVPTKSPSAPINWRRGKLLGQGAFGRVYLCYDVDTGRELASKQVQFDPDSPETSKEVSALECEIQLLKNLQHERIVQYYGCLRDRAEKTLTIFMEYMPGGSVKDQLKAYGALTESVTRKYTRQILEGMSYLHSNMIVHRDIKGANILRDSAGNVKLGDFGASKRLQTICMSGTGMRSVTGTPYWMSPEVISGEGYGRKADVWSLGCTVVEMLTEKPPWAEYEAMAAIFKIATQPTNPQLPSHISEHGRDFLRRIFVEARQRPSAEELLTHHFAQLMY
MEKK2 WT-MEK5 – raises or lowers MEK5 binding to wildtype human MEKK2 PB1 domain; bead flow cytometry, Alexa488-MEK5 binding to MEKK2 WT; actives lie on both sides; binding response (% of control), % at 10 µM; 290,000 tested, 1.1% active; AID 1531; in the data active means binding response below about 67% or above about 130%
MEKK2 mut-MEK5 – signal of MEK5 binding to mutant human MEKK2 PB1 domain; AID 1530; bead flow cytometry, Alexa488-MEK5 binding to MEKK2 mutant; percent response, % at 10 µM; 290,000 tested, 0.35% active; in the data active means percent response above about 24%, passing the limit was not always enough
CendR NRP1 mod – NRP-1/CendR interaction modulation; FAM-RPARPAR peptide binding to NRP-1, fluorescence polarization; inhibition, % at 25 µM; 360,000 tested, 0.85% active;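 active means inhibition or corrected inhibition above about 18%, plus a signal ratio from 0.5 to 1.5, limit read from the data, passing the limit was not always enough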
SKN-1 block – C. elegans SKN-1 inhibition. 360,000 tested, 0.49% active. C. elegans VP596 Pgst-4::GFP/RFP ratio, acrylamide-induced, 24 h. inhibition, % at 21.8 µM;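 active means interference check ratio from 0.5 to 1.5 plus GFP to RFP signal ratio inhibition reaching or exceeding a fixed threshold, cut at about 30% in these data, passing the limit was not always enough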
MEKK2wt confirm – raises or lowers MEK5 binding to wildtype human MEKK2, retest; bead flow cytometry, Alexa488-MEK5 binding to MEKK2 WT; actives lie on both sides; binding response (% of control), % at 10 µM; shares compounds with MEKK3 PB1 HTS; AID 1892; 5,900 tested, 2.4% active; in the data active means binding response below about 16% or above about 210%; inactive means in between
MEKK2mut confirm – signal of MEK5 binding to mutant human MEKK2, retest; 5,900 tested, 2% active; percent response, % at 10 µM; shares compounds with MEKK3 PB1 HTS; bead flow cytometry, Alexa488-MEK5 binding to MEKK2 mutant; in the data active means percent response mostly above about 71%, no sharp cut-off; inactive means mostly below about 38%;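 further: higher means compound restores mutant binding toward wildtype level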
MEKK3 confirm – confirmation of inhibitors of MEK5 binding to human MEKK3; shares compounds with MEKK3 PB1 HTS; bead flow cytometry, Alexa488-MEK5 binding to MEKK3; stronger effect = lower value; binding response (% of control), % at 10 µM; 5,900 tested, 1.8% active; AID 1894;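 active means binding response below 72% of control, or above a set upper limit, though filed actives all read lower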;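 further: 100% = DMSO only wells and 0% = binding blocked by excess unlabeled MEK5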
* marks the source's active call; other numbers are inactive results; · = no result shown; [ ] = another dose, or the depositor's remark. Shown are actives, neighbours in structure and some others; about 3.2% of the full set was active somewhere.

SMILES	MEKK3 PB1 HTS	MEKK2 WT-MEK5	MEKK2 mut-MEK5	CendR NRP1 mod	SKN-1 block	MEKK2wt confirm	MEKK2mut confirm	MEKK3 confirm
COC(=O)c1[nH]c2cc(OC)ccc2c1N	18*[inhibitor]	30*[inhibitor]	-43	9	21	109	7	102
Cn1c(=O)c2[nH]c(-c3ccccc3Cl)c(O)c2n(C)c1=O	95	96	-3	10	-3	·	·	·
COc1cccc(-c2cc(NC(C)=O)c3ncc(-c4ccc(OC)c(OC)c4)n3c2)c1	·	·	·	-20	11	·	·	·
Cc1onc(-c2c(F)cccc2Cl)c1C(=O)Nc1cc2cc([N+](=O)[O-])ccc2oc1=O	·	·	·	7	-4	·	·	·
COc1ccccc1NC(=O)CN1CCC(n2c(C)nc3cc(F)ccc32)CC1	2.0*[inhibitor]	2.0*[inhibitor]	-16	3	9	106	5	106
COc1cccc(C(=O)NC(=S)Nc2ccc(N3CCCC3)cc2)c1	88	91	-16	14	18	·	·	·
CC(C)N=C(NC#N)SCc1ccccc1	107	108	5	8	-18	·	·	·
CC(C)Oc1cccc(C(=O)NC(=S)Nc2ccc(N3CCN(C)CC3)cc2)c1	24*[inhibitor]	48	-37	1	-17	144	38	110
Cc1ccc(N=Nc2ccc(O)c3ncccc23)cc1C	99	86	-11	14	9	·	·	·
Cc1ccc2c(CC(=O)NC3CCCc4ccccc43)coc2c1 (stereo not drawn)	147*	109	0	-4	-10	107	8	102
CCCCNC(=O)C1CCCN1C(=O)NC1CCCCC1 (stereo not drawn)	2.0*[inhibitor]	3.0*[inhibitor]	0	-6	-25	96	-6	98
COCCn1c(SCC(=O)Nc2ccccc2OC)nc2ccccc2c1=O	104	100	3	3	-14	·	·	·
COCCN1C[C@@H](CO)O[C@@H](n2cnc3c(N4CCN(CCO)CC4)ncnc32)C1	·	·	·	1	17	·	·	·
Cc1ccc(CSCCNS(C)(=O)=O)cc1	58*[inhibitor]	91	-4	8	0	100	2	101
CCOC(=O)NN1C(=O)c2ccccc2NC1c1ccc(N(C)C)cc1 (stereo not drawn)	144*	109	1	11	-3	103	10	107
O=C(Nc1oc2ccccc2c(=O)c1-c1ccc(Cl)cc1)c1ccco1	92	88	-16	-3	7	·	·	·
COc1ccccc1NC(=O)CSc1nc2n[nH]c(C)c2c(=N)n1-c1ccccc1Cl	95	140*	18	0	8	139	21	105
Cc1cccc(C)c1NC(=O)C1(C)CCC(=O)N1C1CC1 (stereo not drawn)	·	·	·	13	0	·	·	·
O=S(=O)(Nc1cccnc1)c1ccc(Cl)cc1	99	99	-2	-4	-4	·	·	·
O=C(CN1CCCCC1)NC(=O)NC1CCCC1	117	104	-1	12	0	·	·	·
O=C(CN1CCC(C(O)(c2ccccc2)c2ccccc2)CC1)Nc1cc(Cl)ccc1Cl	72*[inhibitor]	78	-14	7	2	98	-2	104
CCC1C(=O)N=C(SCC(=O)Nc2ccccc2)NC1=O (stereo not drawn)	110	104	3	-10	5	·	·	·
CSCC[C@H](NC(=O)[C@@H]1Cc2ccccc2CN1)C(=O)Nc1ccc2c(c1)OCCO2	100	105	1	6	6	·	·	·
Cc1nc(NC(=O)C23CC4CC(CC(C4)C2)C3)sc1Cc1ccc2c(c1)OCO2	108	147*	30	-8	13	131	15	105
COc1ccc(C(CNC(=O)c2oc3ccc(Br)cc3c2C)N2CCCCC2)cc1 (stereo not drawn)	109	153*	-4	-5	-1	156	39	112
SMILES	MEKK3 PB1 HTS	MEKK2 WT-MEK5	MEKK2 mut-MEK5	CendR NRP1 mod	SKN-1 block	MEKK2wt confirm	MEKK2mut confirm	MEKK3 confirm
Cc1ccc(OCCC(=O)NNC(=O)c2nn(C)c(=O)c3ccccc23)cc1	·	·	·	9	-13	·	·	·
O=C(COC(=O)CSc1nnc(-c2ccc(Cl)cc2)o1)NCc1ccc2c(c1)OCO2	81*[inhibitor]	85	-12	-4	-5	102	-2	102
Clc1ccc(-c2cn3cc(Br)ccc3n2)cc1Cl	150*	109	0	2	57*	93	-2	100
O=C(NC(=S)N1CCN(Cc2ccc3c(c2)OCO3)CC1)c1cccc(Br)c1	108	108	-1	-8	14	·	·	·
COc1ccccc1N1CCN(C(=O)CCC(=O)O)CC1	101	102	0	-6	0	·	·	·
CN1CCN(CCCNCc2cn(CCC#N)c3ccccc23)CC1	106	168*	25*	7	11	151	29	107
COc1cc(CNCCc2ccccc2)cc(Br)c1OCC(=O)Nc1ccccc1C	95	182*	33	-2	23	137	15	106
NC(N)=N/N=C/c1ccc2cccc(OCc3ccccc3)c2n1	104	148*	31	4	4	2.0*[inhibitor]	-47	2.0*
Cc1ccc2sc(N(CCCN(C)C)C(=O)c3nc4ccccc4s3)nc2c1C	103	144*	33	1	2	196	63	111
CCOc1cc(C=NNC(=O)N(c2ccccc2)c2ccccc2)ccc1O	·	·	·	17	1	·	·	·
CCOC(=O)/C(=N/Nc1ccccc1)Sc1nnnn1-c1ccc(C)cc1	129*	105	4	-6	-1	100	-2	97
COc1cccc(C2C3(C#N)C(N)=NC(OC)(OC)C23C#N)c1 (stereo not drawn)	102	106	5	8	-1	·	·	·
O=c1c2c3nc4ccccc4nc3n(/N=C/c3ccncc3)c2ncn1-c1ccccc1	131*	121	30	13	-7	98	-3	102
O=C(CCc1nnc(CCCCc2ccccc2)o1)NCCCc1cccnc1	66	9.0*[inhibitor]	-19	-4	0	102	4	106
O=C(Nc1ccc(Cl)cn1)c1ccc(COc2ccccc2Br)o1	49*[inhibitor]	50	-18	-15	1	107	14	110
CCN1CCN(Cc2ccc(NC(=O)c3cc(NC(=O)C(=O)c4c[nH]c5ccccc45)cc(OC)c3)cc2C(F)(F)F)CC1	109	195*	131*	-22	8	227*	146*	112
